# Results filed as inconclusive are left out. Unmarked numbers belong to inactive results. Activity calls are given as the source filed them. Calls come from the whole dose curve; as a rule, active = well fitted inhibition curve with a large enough effect; inconclusive = small, poorly fitted or top-dose-only effect, or effect the other way; inactive = flat fitted curve, though single readings scatter.
# Target: ATP-dependent 6-phosphofructokinase (Trypanosoma brucei brucei) (UniProt O15648)
# Assay: qHTS Assay to Find Inhibitors of T. brucei phosphofructokinase: hit validation (AID 492961);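 note: luminescence reports ADP formed as PFK phosphorylates fructose-6-phosphate with ATP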
# Conditions: T. brucei PFK, ADP-Glo luminescence; series mostly up to 51.4 µM; activity change, negative = inhibition: at the top concentration
# Outline: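 Reaction: 0.1 M triethanolamine pH 8.0, 5 mM MgCl2, F6P 0.5 mM, ATP 0.1 mM, PFK 1.25 nM, 45 min RT. Read-out: ADP-Glo luminescence. Analysis: concentration-response fits, classed by r2 and efficacy.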
# % is set by controls: 0 for no effect and ±100 for the full control effect.
# Sequence of ATP-dependent 6-phosphofructokinase (Trypanosoma brucei brucei) (O15648 whole entry, looked up): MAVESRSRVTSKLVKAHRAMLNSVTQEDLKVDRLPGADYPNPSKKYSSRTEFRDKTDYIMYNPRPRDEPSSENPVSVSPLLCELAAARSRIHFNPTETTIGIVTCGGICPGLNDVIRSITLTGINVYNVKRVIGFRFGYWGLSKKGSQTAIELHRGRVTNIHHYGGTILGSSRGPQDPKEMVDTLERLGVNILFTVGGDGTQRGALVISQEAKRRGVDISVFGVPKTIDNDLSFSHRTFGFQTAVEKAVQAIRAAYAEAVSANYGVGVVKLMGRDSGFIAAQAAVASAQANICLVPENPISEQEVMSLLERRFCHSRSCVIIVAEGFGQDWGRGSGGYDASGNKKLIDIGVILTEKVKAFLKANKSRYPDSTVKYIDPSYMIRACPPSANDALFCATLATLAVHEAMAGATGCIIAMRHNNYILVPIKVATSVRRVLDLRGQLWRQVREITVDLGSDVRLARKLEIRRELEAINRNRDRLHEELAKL
SMILES,"activity change, negative = inhibition",Potency
CCOC(=O)c1ccc(O)cc1,-5.94%,
O=C(CCCN1CCN(c2ccccn2)CC1)c1ccc(F)cc1,-6.19%,
CC12CCC(CC1)C(C)(C)O2,-7.84%,
CC1(C)[C@@H]2CC[C@@]1(C)C(=O)C2,1.93%,
O=C(O)c1ccccc1-c1ccc(C(F)(F)F)cc1,9.22%,
CC(C)(C)C(=O)NCCCC(=O)O,-9.41%,
CCCOC(=O)c1ccccc1,-0.936%,
CCOC(=O)[C@H](CCc1ccccc1)N[C@@H](C)C(=O)N1C(=O)N(C)C[C@H]1C(=O)O,-4.97%,
CC(=O)Oc1ccc(C2(c3ccc(OC(C)=O)cc3)C(=O)Nc3ccccc32)cc1,,inactive
CC(=O)CCC(=O)O,2.82%,
Cc1cc(O)cc2c1O[C@](C)(CCC[C@H](C)CCC[C@H](C)CCCC(C)C)CC2,0%,
CCCCOc1cc(C(=O)OCCN(CC)CC)ccc1N,-1.34% [at 24.3 µM],
N[C@@H](CSCCCO)C(=O)O,9.99%,
O=C1c2c(O)cccc2Cc2cccc(O)c21,22.2%,
Cc1cc(CC(=O)O)n(C)c1C(=O)c1ccc(Cl)cc1,,inactive
CCOc1ccc2ccccc2c1C(=O)N[C@@H]1C(=O)N2[C@@H]1SC(C)(C)[C@@H]2C(=O)O,6.21% [at 24.3 µM],
O=C1O[C@H]([C@@H](O)CO)C(O)=C1O,-9.67%,
NC(=O)N/N=C/c1ccc([N+](=O)[O-])o1,8.16%,

SMILES,"activity change, negative = inhibition",Potency
c1ccc(CN(CC2=NCCN2)c2ccccc2)cc1,4.52%,
Cc1ccc(C(C)C)cc2c(C)ccc1-2,7.16%,
COc1ccc2[nH]c(S(=O)Cc3ncc(C)c(OC)c3C)nc2n1 (stereo unspecified),-1.44%,
Cn1c(=O)c2c(ncn2CC2OCCO2)n(C)c1=O,2.05%,
O=C(O)CC(O)C(=O)O (stereo unspecified),2.45%,
O=C(O)COc1nn(Cc2ccccc2)c2ccccc12,-8.35%,
O=S(=O)(O)NC1CCCCC1,9.27%,
CCCCc1ncc(/C=C(\Cc2cccs2)C(=O)O)n1Cc1ccc(C(=O)O)cc1,-3.84%,
CCCCN1CCCC[C@H]1C(=O)Nc1c(C)cccc1C,5.96%,
Cc1ccc2nc(N)[nH]c(=O)c2c1Sc1ccncc1,0%,
CC[C@@]1(c2ccccc2)NC(=O)N(C)C1=O,-2.65%,
COc1ccccc1O,3.66%,
O=c1cc[nH]c(=O)[nH]1,-6.28%,
Cc1cc(C(C#N)c2ccc(Cl)cc2)c(Cl)cc1NC(=O)c1cc(I)cc(I)c1O (stereo unspecified),-1.86%,
O=C1NS(=O)(=O)c2ccccc21,-5.28%,
COc1cc(C(=O)N2CCOCC2)cc(OC)c1OC,,inactive
CC(C)(C)NCC(O)COc1ccc(NC(=O)NC2CCCCC2)cc1 (stereo unspecified),-6.77%,
Nc1ccc(S(=O)(=O)NC(=O)c2ccccc2)cc1,-1.77% [at 24.3 µM],
